# According to PubChem BioAssay (NCATS):
# Results filed as inconclusive are left out. Unmarked numbers belong to inactive results. Calls of active or inactive are those of the source. Calls come from the whole dose curve; as a rule, active = well fitted cell-killing curve with a large enough effect; inconclusive = small, poorly fitted or top-dose-only effect, or effect the other way; inactive = no such curve, though single readings can be large or run the other way.
# How the values were obtained:
# [1] = Quantitative High-Throughput drug screen in 47 multiple myeloma cell lines against the NCATS MIPE library collection: MM1S_ATCC cell viability assay (AID 1918980); settings: MM1S myeloma viability, CellTiter-Glo ATP luminescence, 48 h; series mostly up to 45.8 µM; note: nearly all actives have a fitted effect of over 45% in size
# In short: (§1)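 qHTS format: cells plated (500/well), pin-dosed with MIPE 4.0 compounds, kept 48 h at 37 °C. Readout was CellTiter-Glo luminescence, median RLU.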
# [2] = Quantitative High-Throughput drug screen in 47 multiple myeloma cell lines against the NCATS MIPE library collection: MM1R_ATCC cell viability assay (AID 1918981); settings: MM1R multiple myeloma cells, CellTiter-Glo viability, 48 h; series mostly up to 45.8 µM; note: nearly all actives have a fitted effect of over 35% in size
# In short: as §1
# [3] = Quantitative High-Throughput drug screen in 47 multiple myeloma cell lines against the NCATS MIPE library collection: LP1_DSMZ cell viability assay (AID 1918982); settings: LP1 myeloma viability, CellTiter-Glo ATP luminescence, 48 h; series mostly up to 45.8 µM; note: nearly all actives have a fitted effect of over 35% in size
# In short: as §1
# [4] = Quantitative High-Throughput drug screen in 47 multiple myeloma cell lines against the NCATS MIPE library collection: KMS34_JCRB cell viability assay (AID 1918985); settings: KMS34 myeloma viability, CellTiter-Glo ATP luminescence, 48 h; series mostly up to 45.8 µM; note: nearly all actives have a fitted effect of over 40% in size
# In short: as §1
# [5] = Quantitative High-Throughput drug screen in 47 multiple myeloma cell lines against the NCATS MIPE library collection: OCIMY7_PLB cell viability assay (AID 1918987); settings: OCI-MY7 myeloma viability, CellTiter-Glo ATP, 48 h; series mostly up to 45.8 µM; note: nearly all actives have a fitted effect of over 65% in size
# In short: as §1
# [6] = Quantitative High-Throughput drug screen in 47 multiple myeloma cell lines against the NCATS MIPE library collection: OCIMY5_PLB cell viability assay (AID 1918988); settings: OCI-MY5 myeloma viability, ATP luminescence, 48 h; series mostly up to 45.8 µM; note: nearly all actives have a fitted effect of over 65% in size
# In short: as §1
# [7] = Quantitative High-Throughput drug screen in 47 multiple myeloma cell lines against the NCATS MIPE library collection: OPM1_PLB cell viability assay (AID 1918989); settings: CellTiter-Glo, 48 h; series mostly up to 45.8 µM; note: nearly all actives have a fitted effect of over 40% in size
# In short: as §1
# [8] = Quantitative High-Throughput drug screen in 47 multiple myeloma cell lines against the NCATS MIPE library collection: SKMM1_PLB cell viability assay (AID 1919863); settings: SKMM1 myeloma viability, CellTiter-Glo ATP, 48 h; viability: hits give low values; note: nearly all actives have a fitted effect of over 35% in size
# In short: as §1
# [9] = Quantitative High-Throughput drug screen in 47 multiple myeloma cell lines against the NCATS MIPE library collection: U266_ATCC cell viability assay (AID 1919864); settings: U266 myeloma viability, CellTiter-Glo ATP luminescence, 48 h; series mostly up to 45.8 µM; note: nearly all actives have a fitted effect of over 35% in size
# In short: as §1
# [10] = Quantitative High-Throughput drug screen in 47 multiple myeloma cell lines against the NCATS MIPE library collection: XG1_PLB cell viability assay (AID 1919866); settings: CellTiter-Glo ATP, 48 h; series mostly up to 45.8 µM; note: nearly all actives have a fitted effect of over 35% in size
# In short: as §1
# [11] = Quantitative High-Throughput drug screen in 47 multiple myeloma cell lines against the NCATS MIPE library collection: VP6_DJ cell viability assay (AID 1919867); settings: ATP luminescence, 48 h; series mostly up to 45.8 µM; note: nearly all actives have a fitted effect of over 40% in size
# In short: as §1
# [12] = Quantitative High-Throughput drug screen in 47 multiple myeloma cell lines against the NCATS MIPE library collection: PCM6_Riken cell viability assay (AID 1919870); settings: CellTiter-Glo ATP, 48 h; series mostly up to 45.8 µM; note: nearly all actives have a fitted effect of over 30% in size
# In short: as §1
# [13] = Quantitative High-Throughput drug screen in 47 multiple myeloma cell lines against the NCATS MIPE library collection: RPMI8226_ATCC cell viability assay (AID 1919871); settings: RPMI8226 myeloma viability, CellTiter-Glo ATP luminescence, 48 h; series mostly up to 45.8 µM; note: nearly all actives have a fitted effect of over 30% in size
# In short: as §1
# [14] = Quantitative High-Throughput drug screen in 47 multiple myeloma cell lines against the NCATS MIPE library collection: KMS11_JCRBsus cell viability assay (AID 1919873); settings: KMS11 myeloma viability, CellTiter-Glo ATP luminescence, 48 h; series mostly up to 45.8 µM; note: nearly all actives have a fitted effect of over 50% in size
# In short: as §1
# [15] = Quantitative High-Throughput drug screen in 47 multiple myeloma cell lines against the NCATS MIPE library collection: XG6_PLB cell viability assay (AID 1919865); settings: XG6 myeloma viability, CellTiter-Glo ATP luminescence, 48 h; series mostly up to 45.8 µM; note: nearly all actives have a fitted effect of over 40% in size
# In short: as §1
# [16] = Quantitative High-Throughput drug screen in 47 multiple myeloma cell lines against the NCATS MIPE library collection: KMS28BM_JCRB cell viability assay (AID 1919874); settings: CellTiter-Glo ATP, 48 h; series mostly up to 45.8 µM; note: nearly all actives have a fitted effect of over 35% in size
# In short: as §1
# [17] = Quantitative High-Throughput drug screen in 47 multiple myeloma cell lines against the NCATS MIPE library collection: L363_DSMZ cell viability assay (AID 1918984); settings: L363 myeloma viability, CellTiter-Glo ATP luminescence, 48 h; series mostly up to 45.8 µM; note: nearly all actives have a fitted effect of over 40% in size
# In short: as §1
# Potency is the fitted concentration of half-maximal effect.
Compound,Potency [1],Potency [2],Potency [3],Potency [4],Potency [5],Potency [6],Potency [7],viability [8],Potency [9],Potency [10],Potency [11],Potency [12],Potency [13],Potency [14],Potency [15],Potency [16],Potency [17],Potency [8]
CN(C)CCc1ccc(O)cc1,inactive,inactive,inactive,inactive,inactive,inactive,inactive,107%,inactive,inactive,6.62 µM (active),inactive,inactive,inactive,,,,
O=c1[nH]c2ccccc2n1CCCN1CCC(n2c(=O)[nH]c3cc(Cl)ccc32)CC1,0.0418 µM (active),inactive,,,,,inactive,125%,inactive,,13.2 µM (active),2.96 µM (active),,,20.9 µM (active),,,
NCC1(CC(=O)O)CCCCC1,inactive,,inactive,,,,inactive,140%,inactive,,,16.6 µM (active),inactive,inactive,,inactive,,
CC(C)CC(N(C)C)C1(c2ccc(Cl)cc2)CCC1 (stereo not given),5.26 µM (active),,inactive,inactive,,,inactive,,4.18 µM (active),,,,,18.7 µM (active),inactive,,inactive,
Cc1sc2c(c1C)C(c1ccc(Cl)cc1)=N[C@@H](CC(=O)OC(C)(C)C)c1nnc(C)n1-2,1.32 µM (active),0.332 µM (active),1.05 µM (active),0.235 µM (active),,0.132 µM (active),0.0743 µM (active),,0.148 µM (active),0.187 µM (active),0.0833 µM (active),2.96 µM (active),,0.059 µM (active),7.43 µM (active),0.105 µM (active),0.132 µM (active),0.372 µM (active)
C[C@@H]1O[C@@H](O[C@H]2C[C@@H](O)[C@]3(CO)[C@H]4[C@H](O)C[C@]5(C)[C@@H](C6=CC(=O)OC6)CC[C@]5(O)[C@@H]4CC[C@]3(O)C2)[C@H](O)[C@H](O)[C@H]1O,0.059 µM (active),0.0526 µM (active),0.0166 µM (active),0.059 µM (active),0.0148 µM (active),0.0235 µM (active),,,0.0209 µM (active),0.0074 µM (active),0.0166 µM (active),0.0187 µM (active),,0.0935 µM (active),0.0187 µM (active),0.0209 µM (active),0.0469 µM (active),0.059 µM (active)
Fc1ccc(C(OCCN2CCN(CCCc3ccccc3)CC2)c2ccc(F)cc2)cc1,18.7 µM (active),16.6 µM (active),18.7 µM (active),,7.43 µM (active),13.2 µM (active),16.6 µM (active),,,7.43 µM (active),9.35 µM (active),10.5 µM (active),18.7 µM (active),11.8 µM (active),7.43 µM (active),13.2 µM (active),inactive,23.5 µM (active)
COc1ccc2c(c1OC)CN1CCc3cc4c(cc3C1C2)OCO4 (stereo not given),,,,inactive,inactive,,inactive,104%,,14.8 µM (active),5.9 µM (active),16.6 µM (active),inactive,,20.9 µM (active),inactive,5.9 µM (active),
O=C(O)C(=O)c1cn(Cc2ccccc2)c2ccc(-c3ccc(OC(F)(F)F)cc3)cc12,23.5 µM (active),inactive,inactive,inactive,,,inactive,,23.5 µM (active),9.35 µM (active),,16.6 µM (active),inactive,,,inactive,,3.72 µM (active)
CNC(=O)c1ccc(N2C(=S)N(c3ccc(C#N)c(C(F)(F)F)c3)C(=O)C23CCC3)cc1F,1.05 µM (active),13.2 µM (active),,,2.96 µM (active),1.32 µM (active),,,8.33 µM (active),1.32 µM (active),8.33 µM (active),7.43 µM (active),inactive,inactive,1.05 µM (active),inactive,,
CN1CCN(C(=O)O[C@H]2c3nccnc3C(=O)N2c2ccc(Cl)cn2)CC1,inactive,inactive,inactive,inactive,inactive,,inactive,,,inactive,inactive,inactive,inactive,inactive,inactive,inactive,,
N[C@@H](Cc1ccc(N(CCCl)CCCl)cc1)C(=O)O,13.2 µM (active),2.64 µM (active),16.6 µM (active),16.6 µM (active),0.662 µM (active),9.35 µM (active),13.2 µM (active),,16.6 µM (active),7.43 µM (active),11.8 µM (active),3.72 µM (active),,23.5 µM (active),1.18 µM (active),23.5 µM (active),5.26 µM (active),26.4 µM (active)
Cn1cc(C2=C(c3cn(C4CCN(Cc5ccccn5)CC4)c4ccccc34)C(=O)NC2=O)c2ccccc21,7.43 µM (active),13.2 µM (active),10.5 µM (active),10.5 µM (active),3.72 µM (active),7.43 µM (active),16.6 µM (active),86.1%,,5.26 µM (active),11.8 µM (active),9.35 µM (active),inactive,,2.96 µM (active),inactive,0.833 µM (active),
CN(C)CCN(C)CCc1ccc(Cl)c(Cl)c1,,inactive,,,,inactive,inactive,,,inactive,inactive,,inactive,inactive,inactive,inactive,,
CC(O)(CS(=O)(=O)c1ccc(F)cc1)C(=O)Nc1ccc(C#N)c(C(F)(F)F)c1 (stereo not given),0.132 µM (active),1.05 µM (active),,,0.743 µM (active),0.332 µM (active),3.32 µM (active),,0.743 µM (active),0.166 µM (active),0.743 µM (active),0.59 µM (active),inactive,inactive,0.0935 µM (active),inactive,1.48 µM (active),
CNC(=O)N1N=C(c2ccc(N)cc2)c2cc3c(cc2CC1C)OCO3 (stereo not given),16.6 µM (active),,,,1.48 µM (active),3.72 µM (active),4.69 µM (active),,3.72 µM (active),,2.64 µM (active),13.2 µM (active),,,7.43 µM (active),,5.26 µM (active),5.26 µM (active)
